The values below come from PubChem BioAssay (NCI).

Values joined by “and” are separate entries in the source; they are usually repeats but may differ in a detail not shown here. Equal entries are not always repeated. The panel holds about 83,000 compounds, 20% with a hit somewhere; the sample as a whole holds those more often.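 Method: cells in 96-well plates; compound added at one concentration; 48 h incubation; percent growth measured; values under 10 scored active.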 Active and inactive are the calls of the source.

This experiment deals with HL-60(TB) leukemia. Description: NCI-60 one-dose screen, 48 h (100 = growth as untreated, 0 = no growth, -100 = all killed). The settings on record: 10 µM unless noted.
Regarding `CCN(CC)CCn1c(=N)n(CC(O)c2ccc(Cl)c(Cl)c2)c2ccccc21` (stereo not given), the growth is 71% (inactive).

For the compound `CC(C)(C)n1cc(-c2ccnc(NCCNS(=O)(=O)c3cccc(F)c3)c2)c(-c2ccccc2)n1`, the growth was 73.5% (inactive). As for `Nc1c(N)c2ccccc2c2ccccc12`, the growth is 104% (inactive). On to `CCN(CC)c1ccc2c(cc1=O)[C@@H](NC(C)=O)CCc1cc(OC)c(OC)c(OC)c1-2`, for which the growth is -56.8% (active).

Regarding `CCOC(=O)C1C(=O)C=C(c2ccc(OC)cc2)CC1c1sc(N(C)Cc2ccccc2)nc1Cl` (stereo not given), the growth was 83% (inactive). For `COc1ccc(-c2nc3c(c(-c4ccccc4)nn3-c3ccccc3)c(-c3ccc(N4CCN(C)CC4)cc3)c2C#N)cc1` the value was 80.4% (inactive); for `O=C(N[C@@H]1CCCc2ccccc21)[C@H](CCC(=O)N1CCN(C2CCCCC2)CC1)N1C(=O)[C@@H](N2C(=O)OC[C@@H]2c2ccccc2)[C@H]1/C=C/c1ccccc1`, -8.1% (active). For `CC1=C/C(=C(\c2ccc(N(C)C)cc2)c2ccc([N+](C)(C)C)cc2)C=CC1=[N+](C)C` the value was 98.6% (inactive). For `COc1cc(OC)c(C(=O)/C=C/c2ccc(C(F)(F)F)cc2)c(OC)c1` the value was 45.1% (inactive); for `C=CCn1c(C)nc2cc(Nc3nc(Nc4ccc5nc(C)n(CC=C)c5c4)nc4ccccc34)ccc21`, 84% (inactive).

Take `CC(=O)[C@@H]1CC[C@]2(C(N)=O)CC[C@]3(C)[C@H](CC[C@@H]4[C@@]5(C)CCC(=O)C(C)(C)[C@@H]5CC[C@]43C)[C@@H]12`: the growth is 89.7% (inactive). For `O=c1[nH]c(=S)[nH]n1C(=S)n1[nH]c(=S)[nH]c1=O` the value was 99.1% (inactive); for `COc1ccc(/C=C/C(=C/c2c(O)[nH]c3cc(Br)ccc23)N=O)cc1`, 119% (inactive). For `O=C1N(Cc2ccccc2Cl)c2ccccc2C12NN=C(c1cccc(Cl)c1)S2` (stereo not given) the value was 28.7% (inactive); for `CC1=C[C@H]2c3c(c(O)c(O)c4oc5cc(O)cc(O)c5c(=O)c34)[C@H](c3cc(O)c(O)c4oc5cc(O)cc(O)c5c(=O)c34)[C@H]2C(C)(C)C1`, 2.23% (active) and -3.82% (active); for `COc1ccc(-c2nc(SCCC(C)C)nc(Nc3ccc(F)c(Cl)c3)c2C#N)cc1`, 107% (inactive). Turning to `CCOC(=O)c1cc(CC)sc1NC(=O)CC(C)=O`, the growth is 51.4% (inactive). For `Fc1cc(C2=NNC(c3ccc[nH]3)C2)ccc1-n1ccc(C(F)(F)F)n1` (stereo not given) the value was 55.3% (inactive); for `N#CC1c2ccccc2C=CN1C(=O)c1ccccc1` (stereo not given), 93.2% (inactive) and 71.1% (inactive); for `CCOC(=O)c1sc(-c2ccc(OS(=O)(=O)c3ccc(Br)s3)c(C=O)c2)nc1C`, 20% (inactive). Consider `CN[C@]12CC3(C=CC(=O)C=C3)O[C@@]1(Cc1ccc(OC)cc1)N(C)C(=O)N2`, for which the growth was -3.53% (active). For `COc1ccc(CCN(C)CCCC(C#N)(c2ccc(OC)c(OC)c2)C(C)C)cc1OC` (stereo not given) the value was 92.4% (inactive) and 72.5% (inactive) and 104% (inactive); for `COc1cc(NCCCCCCCNC(C)C)c2nccc(C)c2c1`, 75.1% (inactive) and 102% (inactive); for `COCCCNC1=C(C#N)C(=O)NC(c2cccs2)S1` (stereo not given), 145% (inactive). Regarding `COc1cc2cc(Oc3ccc(NC(=O)c4cccc(C(F)(F)F)c4)cc3)c(C)nc2cc1OC`, the growth was 27.8% (inactive). Regarding `CCOc1cc(Br)c(C(C)NC(=O)c2cccc(OC)c2)cc1OCC` (stereo not given), the growth was 45.7% (inactive). For `CC/C(=C(\c1ccccc1)c1ccc(OCCNC)cc1)c1ccccc1` the value was 6.56% (active); for `C#CC(C)(O)c1ccc(Cl)cc1` (stereo not given), 109% (inactive). For `COc1cc(/C=C/C(=O)c2cccc(Nc3nc(Nc4ccccc4)nc(Nc4ccccc4)n3)c2)cc(OC)c1OC` the value was 9.01% (active); for `O=C(CN1CCOCC1)N1CCOCC1`, 101% (inactive) and 109% (inactive). For `Cc1ccc(S(=O)c2ccc([N+](=O)[O-])c3nonc23)cc1` (stereo not given) the value was 33.2% (inactive); for `CC1=CC[C@@H]2C(C)(C)[C@@H](O)CC[C@@]2(C)[C@@H]1COc1ccc2ccc(=O)oc2c1`, 76.7% (inactive).

With `Cn1cnc([N+](=O)[O-])c1Sc1nc(N)nc2nc[nH]c12`, the growth is 59.9% (inactive). Consider `CCOC(=O)C1CC(=O)c2cc(OC)c(OC)cc2C1` (stereo not given), for which the growth is 97.6% (inactive).

Turning to `CC(C)C1=C(O)C2=C(C(=O)C1=O)[C@@]1(C)CCCC(C)(C)[C@@H]1CC2`, the growth was 56.4% (inactive). For `CC(=O)c1cc(C)c(OC(=O)c2ccccc2)c(C)c1` the value was 97.9% (inactive); for `Cc1nn(-c2ccc(Cl)cc2)c(=O)n1CCn1cnc2ccccc21`, 102% (inactive); for `CNC(=O)c1ccccc1Nc1nc(Nc2ccc3c(c2OC)CCC[C@H](N2CCN(CCO)CC2)C3)ncc1Cl`, -45.7% (active).

Regarding `CCOc1nc(-c2ccccc2)cc2c(O)c(C(=O)N/N=C/c3ccccc3O)[nH]c(=O)c12`, the growth is 133% (inactive). For `CC(C)CC1NC(=O)C(CC(C)C)N(CO)C1=O` (stereo not given) the value was 106% (inactive).
